# Source: PubChem BioAssay
# An excerpt weighted towards active compounds, which were near 3.9% of everything screened.
# TWEAK-Fn14 inh = TWEAK-Fn14 signaling inhibition. 360,000 compounds, 2% hits. inhibition, % at 10 µM. TWEAK-stimulated Fn14 reporter cells, luciferase luminescence, 8 h. AID 1159606; in the data active = inhibition above about 50%
# HIF-2a inh = HIF-2a inhibition | 786-0 RCC cells HIF-2a reporter, luciferase luminescence, overnight | inhibition, % at 18.8 µM | 360,000 compounds, 0.72% hits;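 active = inhibition of the luminescence signal of 40% or more relative to plate controls, in a single-dose primary screen at 18.75 µM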
# KKLEB tox = counter-screen for CF NF-kB inhibitors: cytotoxicity | activity change (cytotoxicity), % at 5 µM | KKLEB CF airway cells viability, ATPlite luminescence, overnight; hits give low values; cells stimulated with P. aeruginosa culture filtrate | 360,000 compounds, 0.36% hits;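 active = corrected activity change at or below -50% at 5 µM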
# CF NFkB inh = cystic fibrosis NF-kB activation inhibition; AID 588850; inhibition, % at 5 µM; 360,000 compounds, 0.86% hits; KKLEB NF-kB-GFP reporter, PAF-induced, GFP fluorescence overnight;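 active = at least 50% inhibition at 5 µM, scaled per plate between neutral and stimulator controls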;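 also: PAF is a Pseudomonas aeruginosa culture filtrate used as stimulus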
# TROY signal inh = inhibitors of TROY-dependent NF-kB signaling. Q293 LMP1-TROYcd NF-kB luciferase reporter, 4 h. inhibition, % at 10 µM. 360,000 compounds, 0.98% hits. AID 1347056;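 active = compounds whose plate-normalised and pattern-corrected inhibition of the luciferase reporter signal at the single screening dose is 50% or more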
# Peg3 prom inh = inhibitors of Peg3 promoter | HeLa PEG-Prom luciferase reporter, luminescence, overnight | inhibition, % at 20 µM | 360,000 compounds, 1.7% hits | AID 588405;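 active = inhibition of at least 50% at 20 µM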
# A number is an active result; . = inactive; / = not tested or not shown.
SMILES,TWEAK-Fn14 inh,HIF-2a inh,KKLEB tox,CF NFkB inh,TROY signal inh,Peg3 prom inh
Cc1cc(OC(=O)Nc2ccccc2)ccc1Cl,.,.,.,.,.,.
O=C(Nc1ccncc1)Nc1cccc(Cl)c1,.,.,.,.,.,.
CC(C)C(NC(=O)C1CCCCC1)C(=O)Nc1ccc2c(c1)OCCO2 (configuration not stated),63,.,.,.,.,.
S=C(NCCCN1CCOCC1)Nc1ccc(N2CCOCC2)cc1,.,.,.,.,.,.
Cc1ccc(N(CC(=O)Nc2ccc3c(c2)OCCO3)S(=O)(=O)c2c(C)n[nH]c2C)cc1,.,.,.,.,.,.
COc1cccc(C(=O)NCC(=O)N/N=C/c2cccs2)c1,.,.,.,.,.,.
O=[N+]([O-])c1cc(CN2CCN(c3ccccc3)CC2)c(O)c2ncccc12,.,.,.,.,.,59
C/C(=N\NC(=O)C1CCCC1)c1ccc(Cl)c(Cl)c1,.,.,.,.,.,.
CCN(CC(=O)Nc1c(F)cccc1F)C(=O)c1cc(-c2cccs2)nn1-c1ccccc1,.,.,.,.,.,58
CCn1nnc(NC(=O)c2cccnc2Cl)n1,.,.,.,.,.,.
Nc1ccc2c(c1)C(=O)CCC2,54.8,.,.,.,73.9,.
O=C(Nc1ccccc1N1CCOCC1)c1cnccn1,.,.,.,.,.,.
CCn1c2ccccc2c2cc(CNCc3ccc(OC)cc3OC)ccc21,.,.,.,.,.,113.6
C/C(Cl)=C\Cn1c(O)c(N=NC(N)=S)c2cc(Br)ccc21,.,.,.,56,.,.
CC(C)c1ccc(Nc2ncccc2C(=O)O)cc1,.,.,.,.,.,.
Cc1ccc(OCC(=O)NNC(=O)C2CCN(c3ncnc4sc(C)c(C)c34)CC2)cc1,.,.,.,.,.,.
Cc1ccc(C(=O)c2ccccc2C(=O)OCC(=O)Nc2ccc(SC(F)F)cc2)cc1,53.2,.,.,.,.,.
O=C(CSc1nnc(NC(=O)c2ccccc2F)s1)NCc1ccco1,.,.,.,.,.,.
CC(O)(c1ccc(F)c(F)c1)c1nc(-c2ccc(Cl)cc2)cs1 (configuration not stated),.,.,.,.,.,76.1
Oc1ccc(C[C@H]2CN([C@@H](Cc3ccc(O)cc3)CN3CCC[C@@H]3CN3C(=S)NC[C@@H]3Cc3ccccc3)C(=S)N2CCc2ccccc2)cc1,.,.,.,.,.,.
COc1cc(C(=O)NNC(=O)Cc2cccs2)cc(OC)c1OC,.,.,.,.,.,.
Cc1ccc(-c2cc(-c3ccccc3)nc(Cl)n2)cc1,.,.,.,.,.,.
O=C(NCC1(N2CCOCC2)CCCCC1)c1ccc(S(=O)(=O)Nc2ccccc2F)cc1,.,.,.,.,.,.
O=C(NC(c1ccc(Cl)cc1)c1ccccn1)C1CCN(CCOc2ccc(Cl)cc2Cl)CC1 (configuration not stated),.,.,.,.,.,99.6
Cc1ccc(S(=O)(=O)Cc2ccc(C(=O)OCc3ccccc3)cc2)cc1,.,.,.,.,.,.
SMILES,TWEAK-Fn14 inh,HIF-2a inh,KKLEB tox,CF NFkB inh,TROY signal inh,Peg3 prom inh
COc1ccc(Nc2nc(N/N=C/c3ccc(N(C)C)cc3)nc(C)c2[N+](=O)[O-])cc1,.,.,.,.,.,.
CCN(CCCNC(=O)c1[nH]c(C)c(C(C)=O)c1C)c1cccc(C)c1,.,.,.,.,.,.
CCc1cc[n+](C2=C([O-])c3ccccc3C(=O)/C2=N\S(=O)(=O)c2cccs2)cc1,.,.,.,74,.,.
Cc1ccc(NC(=O)c2cc(N3C(=O)C=CC3=O)ccc2Cl)cc1C,.,.,.,.,.,79.8
CCCCNC(=O)C1CCN(C/C(C)=C/c2ccccc2)CC1,.,.,.,.,.,.
CS(=O)(=O)N1CCN(c2ccnc3cc(Cl)ccc23)CC1,67,.,.,.,.,.
C/C(=C\C(=O)c1ccc(Br)cc1)NNC(=O)c1ccc(O)cc1,.,.,.,.,.,.
O=C(O)C1=NOC(CNC(=O)c2ccccc2Cl)C1 (configuration not stated),.,.,.,.,.,.
Nc1cccnc1Oc1ccccc1F,.,.,.,.,68,.
CCc1ccccc1N(C(=O)CNC(=O)c1ccco1)C(C(=O)NC1CCCC1)c1cccnc1 (configuration not stated),.,.,.,.,.,.
CC(=O)Nc1ccc(S(=O)(=O)N2CCN(c3cc4c(cc3[N+](=O)[O-])n(C)c(=O)n4C)CC2)cc1,.,.,.,.,.,.
O=C(NNC(=O)c1cccc2ccccc12)c1cccc(F)c1,.,.,.,.,.,.
CCCc1cc(=O)oc2cc(C)cc(OCC(=O)Nc3cccnc3)c12,.,.,.,.,.,87
CC1(S(=O)(=O)O)CC(=O)c2ccccc2C1=O (configuration not stated),.,.,.,69,.,.
CCOC(=O)C(NC(C)=O)(Nc1ccc(S(=O)(=O)Nc2onc(C)c2C)cc1)C(F)(F)F (configuration not stated),.,.,.,.,.,.
Cc1ccc(N2C(=O)N(CC(=O)Nc3cccc(Cl)c3)C(=O)C2C)cc1 (configuration not stated),.,.,.,.,.,.
COc1ccc(CC2C(=O)NC(C)C(=O)N(C)C3Cc4ccc(cc4)Oc4cc(ccc4O)CC(C(=O)NC(C)C(=O)NC(C)C(=O)N2C)N(C)C3=O)cc1 (configuration not stated),101,82,.,88,84,97
COc1ccc(Cl)cc1-c1noc([C@@H]2O[C@H](CO)[C@@H](O)[C@H]2O)n1,.,.,.,.,.,.
Cc1ccc(Nc2cc(C)nc(NCc3ccccc3)n2)cc1,.,.,.,.,.,73.3
CCOC(=O)N1CCN(c2c(N3CCN(c4ccccn4)CC3)c(=O)c2=O)CC1,.,.,.,.,.,.
Fc1cccc(Cl)c1CNc1ccc(N2CCCC2)cc1,56.9,.,.,.,.,.
Cc1ccc(S(=O)(=O)/N=C2\C=C(Nc3ccc(O)cc3)C(=O)c3ccccc32)cc1,101,70,-80,83,.,105
O=C(Nc1ccc(OCC(F)(F)C(F)F)c(C(F)(F)F)c1)c1ccccc1O,.,.,-51,.,.,.
O=C(O)c1ccc(N/N=C/c2cccc3cccnc23)cc1,61.2,.,.,.,.,.
COc1ccc(NC(=O)C(=O)Nc2cccc3cccnc23)cc1OC,105,.,.,.,.,.
CC(=O)Nc1ccc2nc(CN3CCN(Cc4ccc(F)cc4)C(CCO)C3)ccc2c1 (configuration not stated),.,.,.,.,.,.
C/C(CC(=O)Nc1ccc(Br)cc1)=N\NC(=O)c1cccc(O)c1,.,.,.,.,.,.
COc1ccc(C(=O)Nc2ccc3ncccc3c2)cc1,75,.,.,.,.,.
CCCNC(=O)c1ccc2snnc2c1,.,.,.,.,.,.
COc1ccc(C2Nc3ccc4ccccc4c3-c3c2c(=O)oc2ccccc32)cc1 (configuration not stated),.,.,.,.,.,56.5
